Source: PubChem (National Center for Advancing Translational Sciences (NCATS))
Compounds with a hit are over-represented: about 5.2% of the library has one in this group of screens.
Tau ThT inhib – blocks human tau fibril formation measured by thioflavin T; recombinant tau K18 P301L, heparin-induced fibrillization, ThT fluorescence; 270,000 tested, 2.1% active; P10636; AID 1460; Potency, µM (doses to about 57.4 µM), for inactives: at the top dose activity, negative = inhibition, most hits filed as inhibitors; also: potency is read from the fitted curve at half-maximal effect; nearly all actives have a fitted effect of over 55% in size
Target sequence (P10636 561-689 P618L limits assumed): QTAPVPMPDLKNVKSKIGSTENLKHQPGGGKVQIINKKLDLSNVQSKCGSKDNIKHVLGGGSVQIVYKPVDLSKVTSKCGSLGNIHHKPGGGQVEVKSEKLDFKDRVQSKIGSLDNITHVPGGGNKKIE
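Aggregation was driven by heparin (20 uM final) acting on recombinant tau […] bearing P301L in 100 mM sodium acetate pH 7; fibrils were detected with Thioflavin T.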
Coupling enz – inhibits coupling enzyme system, counter-screen for aldolase hits. 290,000 tested, 0.67% active. coupling enzyme system counterscreen, AmpLite Red fluorescence. activity change, negative = inhibition, % at 58.2 µM, hits read low; in the data active = activity change below about -30%
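First, compound is pin-transferred into glyceraldehyde-3-phosphate coupling-enzyme reagent at 57.5 uM final and held 10 min at RT. Next, substrate, coupling system and AmpLite Red are added. After 20 min RT, fluorescence (525/598 nm) is read.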
Tau fibril FP – inhibitors of human tau fibril formation. K18 P301L tau heparin fibrillization, Alexa594 FP, 6 h. Potency, µM (top dose mostly 57.7 µM), for the others: top-dose activity, negative = inhibition, usual class: inhibitors. 280,000 tested, 0.39% active. AID 1468; also: potency is read from the fitted curve at half-maximal effect; nearly all actives have a fitted effect of over 55% in size
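K18 P301L tau (15 uM unlabeled/0.24 uM Alexa 594-labeled, final) + compound + heparin 20 uM final; 100 mM NaOAc pH 7; 6 hr 37 C; ThT 30 uM final added, 1 hr RT; FP ex 555/em 632 nm.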
Sfp inh – inhibitors of Bacillus subtilis Sfp phosphopantetheinyl transferase | Q9F4F7 | 310,000 tested, 3.5% active | Biochemical Sfp PPTase activity, qHTS | Potency, µM, for the others: largest response in the series, negative = inhibition, actives largely listed as inhibitors | AID 1490;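 also: the enzyme is Sfp with the accession as filed and its product quenches rhodamine fluorescence; potency is read from the fitted curve at half-maximal effect; 0% = enzyme reaction without inhibitor and -100% = no enzyme wells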
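Fluorescence-quenching assay: 15 nM Sfp-PPTase preincubated 15 min at room temperature with compound, then 5 uM rhodamine-CoA and 12.5 uM BHQ-2-labelled YbbR peptide added. Fluorescence (ex 525/em 598 nm) read at start and after 30 min; difference gives rate.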
Tau fluor counter – counter-screen for tau fibril formation inhibitors | tau K18 P301L Alexa594 fluorescence, heparin fibrillization | Potency, µM (titrated, usually from 57.7 µM), for the others: at the top dose activity change, negative = decrease | 280,000 tested, 0.93% active | AID 1463; also: potency is read from the fitted curve at half-maximal effect; nearly all actives have a fitted effect of over 55% in size
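Human tau K18 P301L (15 uM unlabeled, 0.24 uM Alexa 594-labeled) in 100 mM sodium acetate pH 7 with 20 uM heparin, 6 hr at 37 C. ThT 30 uM added, 1 hr ambient; Alexa 594 FP and total fluorescence read at 555/632 nm.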
An asterisk follows results filed as active; u = inconclusive; x = not tested or not shown; [ ] = another dose, or the depositor's remark. Unless noted, calls follow the shape of the dose curve; as a rule, active = well fitted curve in the direction sought with a large enough effect; inconclusive = small, poorly fitted or top-dose-only effect, or another doubt; inactive = no such curve, though single readings can be large; an effect the other way counts as inactive or inconclusive. Unless noted, % is scaled to controls: 0 for no effect and ±100 for the full control effect.

SMILES | Tau ThT inhib | Coupling enz | Tau fibril FP | Sfp inh | Tau fluor counter
C#CCCCO/N=C1/C[C@@H](O)[C@@H](O)[C@@H]2[C@@H]3C(=O)N(C(C)(C)C)C(=O)[C@H]3CC[C@H]12 | -2%[11.5 µM] | 0 | 1%[11.6 µM] | -9% | -2%[11.6 µM]
Cc1ccc(-c2csc(=S)[nH]2)cc1 | u | 1 | -11% | 35µM* | -11%
CCOC(=O)c1ccc(NC(=O)c2cn(-c3ccccc3)nc2-c2ccc(C)cc2)cc1 | -13% | x | 8.9µM* | x | u
Cc1cc(C)n(CCc2nc3c4ccccc4nc(N4CCN(c5cccc(C)c5C)CC4)n3n2)n1 | -1% | x | 1% | x | 2%
O=C(O)c1cccc(Nc2ccc3nonc3c2[N+](=O)[O-])c1 | x | 1 | x | 23% | x
Cc1cc(C)n2nc(SCC(=O)NC3CCCCC3)nc2n1 | x | x | x | 40µM* | x
CN1CCN(c2ccccc2NC(=O)c2ccc(-c3ccc(Cl)cc3Cl)o2)CC1 | u | 0 | 4% | 56µM* | -23%
COc1cccc(C(=O)N(Cc2ccc(N(C)C)cc2)Cc2ccco2)c1 | -16% | x | 1% | x | -26%
CC1CCCN(Cc2c(O)ccc3c2O/C(=C\c2ccco2)C3=O)C1 (stereo not given) | u | -6 | -6% | 35µM* | -5%
O=C(Nc1ccccc1)Nc1nnc(Cc2ccc([N+](=O)[O-])cc2)s1 | -14% | -1 | u | u | u
O=S(=O)(c1ccc(Cl)cc1)c1nc(-c2ccco2)oc1SCc1ccc(F)cc1 | -3% | x | u | x | u
Cc1cc(C)c2c(CC(=O)Nc3ccc(S(=O)(=O)N4CCCC(C)C4)cc3)coc2c1 (stereo not given) | 12% | x | 14µM* | x | u
O=C(N/N=C/C(Cl)=C/c1ccc([N+](=O)[O-])cc1)C(=O)Nc1ccccc1C(=O)O | 3.2µM* | 9 | -7% | 35µM* | u
c1ccc(CN2CCN(CCOCCOc3cccc4ccccc34)CC2)cc1 | -10% | 4 | 11% | 50µM* | -1%
CCOc1ccc(C(=O)NCCc2sc3nc(-c4ccc(Cl)cc4)nn3c2C)cc1OCC | -12% | x | -3% | x | -18%
CN(C)CCCCOc1cccc(Br)c1 | u | -4 | -10% | 56µM* | -22%
COc1ccc(C)c2sc(N(Cc3cccnc3)C(=O)CCc3ccccc3)nc12 | u | x | 5% | x | -13%
C/C=C/C=N/Nc1nc(-c2ccc([N+](=O)[O-])cc2)cs1 | 3.5µM* | 0 | 14% | 17% | u
CCOc1ccccc1NC(=O)Cc1coc2c(C)c(C)ccc12 | u | x | -14% | x | -17%
O=C(c1cccs1)N1CCCc2cc(NS(=O)(=O)c3cc(F)ccc3F)ccc21 | -5% | x | 12% | x | -6%
Cc1nnc(N2C(=O)c3oc4ccccc4c(=O)c3C2c2ccc(F)cc2)s1 (stereo not given) | -7% | x | -8% | x | -5%
CCOC(=O)c1sc(NC(=O)CSc2nnc(-c3ccco3)n2CC)c(C(=O)OCC)c1C | u | 1 | 0% | 25µM* | -17%
COc1cccc(Nc2ncc3nc(C)c(=O)n(C)c3n2)c1 | x | 5 | x | 12% | x
O=C1NC(=Nc2ccccc2)S/C1=C\c1ccccc1 | x | 2 | x | 17% | x
CC(=O)Nc1nc(N2C(=O)c3ccccc3C2=O)n(-c2ccccc2)n1 | 11% | -5 | 0% | 8.9µM* | -1%
SMILES | Tau ThT inhib | Coupling enz | Tau fibril FP | Sfp inh | Tau fluor counter
Cc1cc(C)c(S(=O)(=O)NCc2csc(-c3ccccc3)n2)c(C)c1 | -12% | x | 5% | x | -28%
O=C1C(Cl)=C(NCc2cccnc2)C(=O)c2ccccc21 | x | 13 | x | -11% | x
O=C1CCN(CCc2ccccc2)CCN1C(CSc1ccc(Br)cc1)c1ccccc1 (stereo not given) | x | 6 | x | 14% | x
CC(=O)c1cccc(NS(=O)(=O)c2cccc(S(=O)(=O)c3ccc(Br)cc3)c2)c1 | -15% | x | -13% | x | u
CNc1ccc(/C=C(\CCC(=O)O)c2nc3ccccc3s2)cc1[N+](=O)[O-] | 3.2µM* | 1 | -16% | 7% | u
Cc1ccc(N=Cc2ccc[nH]2)c(O)c1 | 16µM* | -34* | u | -19% | u
CCOC(=O)c1cc2c(=O)n3cccc(C)c3nc2n(Cc2ccco2)c1=NC(=O)c1cccnc1 | -14% | -4 | 2% | 25µM* | 10%
S=C(Nc1ccc(N2CCOCC2)cc1)Nc1ccc2nc(-c3ccco3)c(-c3ccco3)nc2c1 | 2.2µM* | -24 | u | -30% | 7.9µM*[quencher]
CC1CN(C2CCN(S(=O)(=O)c3ccc4ccccc4c3)CC2)CC(C)O1 (stereo not given) | -10% | -2 | -13% | 32µM* | -11%
CCOc1ccc(NC(=O)Cn2c(CCC(=O)O)ccc2-c2ccc(Cl)cc2)cc1 | -10% | x | 6% | x | -7%
